Paper PMC6212790, “How bacterial xenogeneic silencer rok distinguishes foreign from self DNA in its resident genome”
Over roughly 33,000 sequences, “e-score” has its median near -0.037; the highest 2% begin near 0.34. The list comes from a sample in which the highest values are over-represented; it also holds similar and randomly drawn sequences.

Molecular target: T1, GST-Rok (full length) (Bacillus subtilis subsp. subtilis str. …, UniProt O34857 1-191)
T1 sequence: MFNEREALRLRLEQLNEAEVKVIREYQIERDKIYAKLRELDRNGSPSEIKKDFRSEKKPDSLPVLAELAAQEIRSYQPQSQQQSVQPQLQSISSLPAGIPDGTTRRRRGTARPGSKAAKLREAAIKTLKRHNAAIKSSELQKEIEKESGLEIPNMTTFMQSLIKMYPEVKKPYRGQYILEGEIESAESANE
Assay: protein binding microarray; Rok is a gene silencer of Bacillus subtilis; high values mean tight binding
Details: protein: recombinant; tags: GST (pTH5325, pDEST15-Magic modified); dsDNA, one strand shown
Procedure, shortened: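 Every oligonucleotide joins a 25-mer constant primer to a 35-mer variable part drawn from a de Bruijn sequence of order 10, so each non-palindromic 8-mer appears at least 32 times and each palindromic 8-mer 16 times. The preference for every 8-mer is reported as a unitless, rank-based enrichment score (E-score). This score spans 0.5 for the most favored 8-mer to −0.5 for the most disfavored.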

Sequence | binding signal
AGTGAAGA | -0.00169 E-score
CTACCTAC | 0.346 E-score
CGAGTAAC | 0.156 E-score
AAATTTAT | 0.351 E-score
CAATAGTG | 0.287 E-score
AACCATAA | 0.0915 E-score
GTAATGTA | 0.364 E-score
AATAAATC | 0.233 E-score
GAAAATAA | 0.145 E-score
CGAACCCG | -0.099 E-score
ATCAATTG | 0.221 E-score
GTCTACTA | 0.261 E-score
GGTCTAAA | 0.0268 E-score
GAGTACCA | -0.0678 E-score
CCGTAGAA | 0.32 E-score
TGCGGGAA | -0.19 E-score
AAGTAATA | 0.275 E-score
ACGCGAAA | -0.0244 E-score
ATATTCTC | 0.277 E-score
CGTAAATA | 0.343 E-score
CTCTACAA | 0.0924 E-score
GAATGTAA | 0.21 E-score

Sequence | binding signal
GAAAAATA | 0.279 E-score
AGAAACTA | 0.412 E-score
ACTAACTC | 0.12 E-score
GTAGTATA | 0.423 E-score
AAGCCAGC | -0.00201 E-score
CCTGGTCA | -0.133 E-score
ATGGTAAC | 0.214 E-score
GAAATGTC | 0.126 E-score
AATTGACT | 0.16 E-score
ATTAATAA | 0.182 E-score
AACGGCGC | -0.0478 E-score
CCTTCACA | 0.0629 E-score
GTGTAGTA | 0.379 E-score
AGAAAAAG | 0.0648 E-score
CTACTATA | 0.399 E-score
ACTATCAA | 0.337 E-score
AAATCTAA | 0.157 E-score
TCGAATCA | -0.0502 E-score
GCGTATCA | 0.0845 E-score
AGATGTAC | 0.315 E-score
AATTTCTA | 0.344 E-score
GGTACTAC | 0.212 E-score

Sequence | binding signal
GAGAAATA | 0.305 E-score
ATGCCGCA | -0.0383 E-score
AGCTACAA | 0.205 E-score
ATTTACAG | 0.24 E-score
TTAGTAAA | 0.237 E-score
ACTTTCTC | 0.0817 E-score
AACTTCAT | 0.0811 E-score
GTGGCCAC | -0.123 E-score
AGTAGTTC | 0.413 E-score
ACCTAGGG | -0.142 E-score
ATATTTTA | 0.412 E-score
ATCTAGTA | 0.408 E-score
ATGGTGAG | -0.0135 E-score
ACTTTTAT | 0.355 E-score
AAACAGCT | 0.0473 E-score
ATGCTAGC | 0.313 E-score
GTACTTAA | 0.275 E-score
AGATATTG | 0.196 E-score
CCTGTTGA | -0.00587 E-score
CATAGATA | 0.3 E-score
ATGTACAG | 0.3 E-score
AATACTTC | 0.235 E-score

Sequence | binding signal
CTTAGCAC | -0.0712 E-score
AGTCTCTA | 0.0503 E-score
ATGTACAA | 0.311 E-score
ACGTATAC | 0.232 E-score
CAATCTAG | 0.285 E-score
CTGGTAAC | 0.176 E-score
GCAATGTA | 0.23 E-score
CCCAAACC | -0.181 E-score
ATAGATTC | 0.374 E-score
TCCTATCA | 0.123 E-score
CTTACTAC | 0.169 E-score
AATTACCG | 0.32 E-score
GTATTATA | 0.35 E-score
AGCTGCAC | 0.104 E-score
CTACAGAC | 0.12 E-score
ATAACAAT | 0.266 E-score
AACTAAAG | -0.0498 E-score
CGACGTAC | -0.0209 E-score
GCAGATAC | 0.0143 E-score
ACTGATAT | 0.242 E-score
